Test results as given in PubChem BioAssay AID567 (The Scripps Research Institute Molecular Screening Center, 2006).
The campaign covered roughly 65,000 compounds. About 370 (0.57%) were called active. Shown is part of a subset that was picked to be rich in actives. A number with no mark means an inactive call.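 Rule for the calls: active = activation above the screen-wide mean activation plus 3 SD (cut at about 19% in these data); inactive = the rest.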

Each molecule was assayed against 5-hydroxytryptamine receptor 1A (Homo sapiens) (UniProt P08908) (assay: human 5-HT1a receptor agonists, primary screen, cell-based, CHO, Ga15 NFAT-bla reporter (AID 567;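 note: 0% = DMSO wells and 100% = 5-CT at EC100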)). Details: CHO 5-HT1a Ga15 NFAT-bla reporter, FRET ratio; at 10 µM; stronger effect = higher value; 0% basal, 100% maximal reference agonist.
5-hydroxytryptamine receptor 1A (Homo sapiens), sequence (P08908 whole entry, looked up): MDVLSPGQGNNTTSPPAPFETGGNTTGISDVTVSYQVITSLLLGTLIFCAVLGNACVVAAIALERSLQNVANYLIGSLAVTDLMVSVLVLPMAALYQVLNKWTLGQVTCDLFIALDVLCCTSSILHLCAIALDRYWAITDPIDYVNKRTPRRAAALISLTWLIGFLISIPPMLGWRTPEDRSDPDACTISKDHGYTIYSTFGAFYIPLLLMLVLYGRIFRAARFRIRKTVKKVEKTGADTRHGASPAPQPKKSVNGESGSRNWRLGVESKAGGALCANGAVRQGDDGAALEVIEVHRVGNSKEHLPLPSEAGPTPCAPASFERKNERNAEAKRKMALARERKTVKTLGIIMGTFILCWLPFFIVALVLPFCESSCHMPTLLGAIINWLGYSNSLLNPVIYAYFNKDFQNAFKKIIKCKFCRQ

Question: Which activation does the source give for Cc1cc(=O)cc(C)[nH]1 here?
Answer: -2.27%

Question: How did the activation turn out when Cc1nc2ccccc2cc1O was run?
Answer: 0.14%

Question: How did the activation turn out when CC(=O)Cc1nsc(NC(=O)c2csc3c2CCCC3)n1 was run?
Answer: 0.34%

Question: Which activation does the source give for CCN1CCN(Cc2nc3c(c(=O)n(C)c(=O)n3C)n2CC(=O)c2ccccc2)CC1 here?
Answer: -1.47%

Question: How did the activation turn out when O=C(c1ccc(-n2cnnn2)cc1)N1CCN(C(c2ccccc2)c2ccccc2)CC1 was run?
Answer: -2.96%

Question: For O=C1c2ccccc2-c2ncnc3c(N4CCOCC4)cc(N4CCOCC4)c1c23, which activation is on record?
Answer: 0.99%

Question: Which activation does the source give for CCOCCCN1C(=O)CN(C2CCCCC2)C(=O)C1c1ccc(OCC)c(OC)c1 (centres undefined) here?
Answer: 0.91%

Question: Which activation does the source give for O=c1ccc2cc(S(=O)(=O)N3CCN(c4ccccc4)CC3)ccc2o1 here?
Answer: -2.8%

Question: With Cc1cc(NC(=O)Cn2nc(C(F)(F)F)c3c2CCCC3)no1 as the molecule, how does the activation read?
Answer: -1.46%

Question: Which activation does the source give for O=C(C(c1ccccc1)c1ccccc1)N1CCN(CC(O)COc2ccccc2)CC1 (centres undefined) here?
Answer: -2.69%

Question: For O=C1CCC(Cc2ccccc2)N1 (centres undefined), which activation is on record?
Answer: -0.21%

Question: For CCOc1ccccc1C1C(C(=O)OC)=CN(C)C=C1C(=O)OC, which activation is on record?
Answer: 20.1% (active)

Question: For CCOC(=O)C1=C(C)NC(C)=C(C(=O)OCC)C1c1ccccn1, which activation is on record?
Answer: -1.2%

Question: O=C(Nc1ccc(Cl)cn1)Nc1cccs1 was tested. Which activation did it give?
Answer: -4.12%

Question: How did the activation turn out when COC(=O)c1ccc(S(=O)(=O)c2ccc(C(=O)OC)s2)s1 was run?
Answer: 2.5%

Question: Which activation does the source give for CCCc1nc(-c2ccccc2O)n(-c2ccccc2)n1 here?
Answer: -3.29%

Question: Which activation does the source give for COc1ccc(-c2nnc(SCC(=O)NC3CCCCC3)o2)cc1OC here?
Answer: -1.36%

Question: COc1ccc(C(C(O)C(=O)c2c[nH]c3ccccc23)N2CCN(c3ccccc3)CC2)cc1 (centres undefined) was tested. Which activation did it give?
Answer: -3.45%

Question: How did the activation turn out when CN(C)S(=O)(=O)c1ccc(Oc2ccc(S(=O)(=O)N(C)C)cc2)cc1 was run?
Answer: -1.45%

Question: How did the activation turn out when CC(C)NS(=O)(=O)c1ccc(CCC(=O)N2CCOCC2)cc1 was run?
Answer: -3.1%

Question: For CC1=C(C(=O)OCc2ccccc2)C(c2ccco2)n2ncnc2N1 (centres undefined), which activation is on record?
Answer: 2.82%

Question: Cc1nonc1OCCn1nnnc1N was tested. Which activation did it give?
Answer: 0.59%

Question: For CCn1c(SCC(=O)Nc2cc(C)ccc2C)nnc1-c1cnccn1, which activation is on record?
Answer: -3.82%

Question: For CCCOC(=O)c1[nH]c2c(c1C)C(=O)CC(c1cc(OC)c(OC)c(OC)c1)C2 (centres undefined), which activation is on record?
Answer: -1.49%

Question: Which activation does the source give for N#Cc1ccc(CSc2nnc(-c3ccccn3)n2-c2ccc(Cl)cc2)cc1 here?
Answer: 0.34%

Question: With Fc1ccc(Cn2nnnc2C(c2cccs2)N2CCCCCC2)cc1 (centres undefined) as the molecule, how does the activation read?
Answer: -2.4%

Question: With CCCC(=O)Nc1ccc(C(=O)NCCCn2ccnc2)cc1 as the molecule, how does the activation read?
Answer: -3.99%

Question: With O=C(CN1CCN(c2ccccc2F)CC1)c1ccc2c(c1)OCO2 as the molecule, how does the activation read?
Answer: -1.08%

Question: CCC(=O)c1ccc(OCC(O)CN2C(=O)NC(C)(C)C2=O)cc1 (centres undefined) was tested. Which activation did it give?
Answer: 80.3% (active)

Question: Which activation does the source give for CCOC(=O)C1CCN(C(c2cc3cc(C)cc(C)c3[nH]c2=O)c2nnnn2C2CCCCC2)CC1 (centres undefined) here?
Answer: -0.97%

Question: With COc1ccc(C(=O)Nc2ccc(S(=O)(=O)Nc3onc(C)c3C)cc2)cc1OC as the molecule, how does the activation read?
Answer: -4.48%

Question: For CCn1c(=O)cc(OCC(=O)NCCCN2CCN(c3cccc(Cl)c3)CC2)c2ccccc21, which activation is on record?
Answer: -3.65%

Question: For O=C(CSc1ncccn1)NCCc1ccccc1, which activation is on record?
Answer: 0.69%

Question: How did the activation turn out when COc1cccc(C2/C(=C(/O)c3ccncc3)C(=O)C(=O)N2CCCN(C)C)c1 (centres undefined) was run?
Answer: -2.65%

Question: With CSc1ccc(-c2c(C#N)c(N)nc3c2c(C)nn3-c2ccccc2)cc1 as the molecule, how does the activation read?
Answer: 1.16%

Question: For CCOc1ccc(NC(=O)Nc2cc(C)ccc2OC)cc1, which activation is on record?
Answer: -4.41%

Question: Which activation does the source give for CCCOC(=O)CC1C(=O)NCCN1Cc1ccc(F)cc1 (centres undefined) here?
Answer: 1.2%

Question: c1cnc(NC2C3CC4CC(C3)CC2C4)nc1 (centres undefined) was tested. Which activation did it give?
Answer: -0.19%

Question: With O=C(c1cccs1)N1CCCC(c2nc(-c3ccc(F)cc3)no2)C1 (centres undefined) as the molecule, how does the activation read?
Answer: -1.69%

Question: For N#Cc1cccc(CSc2nnc(CCCO)n2-c2ccccc2)c1, which activation is on record?
Answer: 77% (active)

Question: CN(C)c1ccc(NC(=O)c2ccncc2)c2ccccc12 was tested. Which activation did it give?
Answer: -2.38%

Question: For O=C(CCCC(=O)N(CC(=O)NC1CCCC1)Cc1ccccc1Cl)Nc1ccccn1, which activation is on record?
Answer: 0.54%

Question: Cc1cc(C(=O)COC(=O)CCCN2C(=O)c3ccccc3C2=O)c(C)n1C was tested. Which activation did it give?
Answer: -2.69%

Question: With Cc1cnc(NC(=O)CSc2nnc(-c3ccc(Cl)cc3Cl)n2N)s1 as the molecule, how does the activation read?
Answer: -1.25%

Question: Which activation does the source give for O=S(=O)(N1CCOCC1)N1CCN(c2ccccc2F)CC1 here?
Answer: -0.75%

Question: For COC(=O)CNC(=O)c1ccc2c(c1)S(=O)(=O)c1ccccc1C2=O, which activation is on record?
Answer: 1.02%

Question: CCC(=O)c1ccc(OCC(O)CN2CC(C)OC(C)C2)cc1 (centres undefined) was tested. Which activation did it give?
Answer: -2.72%

Question: Cc1ccc(CNC(=O)CN2CCN(Cc3ccc(Cl)cc3)C2=O)cc1 was tested. Which activation did it give?
Answer: 0.67%

Question: With COCCCn1c2nc3ccccc3nc2c2c(=O)n(Cc3ccc(Cl)cc3)c(C)nc21 as the molecule, how does the activation read?
Answer: 1.36%

Question: O=C(CN1CCOCC1)Nc1c(-c2ccccc2)c2cc(Br)ccc2[nH]c1=O was tested. Which activation did it give?
Answer: -1.84%

Question: For Cc1cccc(NC(=O)C2CCCN2S(=O)(=O)c2ccc(F)cc2)c1C (centres undefined), which activation is on record?
Answer: 0.24%

Question: CCn1c(-c2cc(OC)ccc2OC)csc1=Nc1c(C)n(C)n(-c2ccccc2)c1=O was tested. Which activation did it give?
Answer: -3.67%

Question: For O=C(Nc1ccccc1N1CCN(C(=O)c2ccccc2)CC1)c1ccc2c(c1)OCO2, which activation is on record?
Answer: 60% (active)

Question: Cc1ccc(C(c2sc3nc(C)nn3c2O)N2CCN(c3ccccc3)CC2)cc1 (centres undefined) was tested. Which activation did it give?
Answer: 1%

Question: Which activation does the source give for O=C(NC1CCCCC1)n1c(=O)oc2cc(S(=O)(=O)N3CCCCC3)ccc21 here?
Answer: 1.83%

Question: Which activation does the source give for CCOc1ccc2nc(SC(CC)C(=O)Nc3cc(C)on3)sc2c1 (centres undefined) here?
Answer: 0.42%

Question: O=C(COC(=O)CCc1c[nH]c(=O)[nH]1)Nc1ccccc1Cl was tested. Which activation did it give?
Answer: -0.97%

Question: Cn1c(=O)c(=O)n(C)c2cc(S(=O)(=O)NCCc3ccccc3)ccc21 was tested. Which activation did it give?
Answer: -2.1%

Question: How did the activation turn out when CCCOC(=O)c1cc2ccccc2oc1=O was run?
Answer: -1.25%

Question: Which activation does the source give for COc1ccc(-c2nn(-c3ccccc3)cc2C(=O)Nc2nc(CC(C)=O)ns2)cc1 here?
Answer: 59.1% (active)

Question: For O=C(CN1C2CCC1CC(NC(=O)C1CC1)C2)NCc1ccccc1 (centres undefined), which activation is on record?
Answer: 0.81%

Question: For O=C1c2ccncc2C(=O)N1C1CCCCC1, which activation is on record?
Answer: -3.22%

Question: How did the activation turn out when CCC12CN3CC(CC)(CN(C1)C31C(=O)N(C)c3ccc(C)cc31)C2=O (centres undefined) was run?
Answer: -2.01%

Question: With CCOC(=O)C1C(=O)C=C(c2ccc(OC)cc2)CC1c1ccco1 (centres undefined) as the molecule, how does the activation read?
Answer: -1.83%

Question: With O=C(NC1CCCCC1)c1ccc2c(=O)n(CC3CCCO3)c(=O)[nH]c2c1 (centres undefined) as the molecule, how does the activation read?
Answer: -3.15%

Question: O=c1c(-c2ccc3c(c2)OCCO3)c(C(F)(F)F)oc2cc(O)cc(O)c12 was tested. Which activation did it give?
Answer: 2.15%

Question: Which activation does the source give for COc1cccc2c(=O)n(CC(=O)N3CCCCCC3)ccc12 here?
Answer: -2.41%

Question: For Cc1ccccc1CSCC(=O)NC(=O)NC(C)(C)C, which activation is on record?
Answer: -1.47%

Question: COC(=O)c1ccc(Oc2nc(Nc3ccc(F)cc3)nc(N3CCCC3)n2)cc1 was tested. Which activation did it give?
Answer: 0.02%

Question: For N#Cc1c(N)n(CCOC(=O)c2ccc(Cl)cc2)c2nc3ccccc3nc12, which activation is on record?
Answer: 27.6% (active)

Question: O=c1c2cc3c(=O)n(CC4CCCO4)c(=O)c3cc2c(=O)n1CC1CCCO1 (centres undefined) was tested. Which activation did it give?
Answer: -2.73%

Question: With O=C(CS(=O)(=O)c1cn(Cc2cccc(F)c2)c2ccccc12)N1CCCCC1 as the molecule, how does the activation read?
Answer: 0.6%

Question: For O=C(CCn1c(=S)[nH]c2ccccc2c1=O)NCCCN1CCCC1=O, which activation is on record?
Answer: -0.9%

Question: With O=c1c2ccccc2oc2nc3n(c(=O)c12)CCCS3 as the molecule, how does the activation read?
Answer: -0.78%

Question: Cc1noc(NS(=O)(=O)c2ccc(NC(=O)C34CCC(CC3)C4)cc2)c1C was tested. Which activation did it give?
Answer: 0.73%

Question: Cn1cc(S(=O)(=O)N2CCC(Cc3ccccc3)CC2)c(=O)n(C)c1=O was tested. Which activation did it give?
Answer: -1.31%

Question: With CCCCC(=O)N1CC2(C)CN(C(=O)CCCC)CC(C)(C1)C2=O as the molecule, how does the activation read?
Answer: -3.12%

Question: Cc1ccc(C(=O)N(CN2CCCC2=O)c2ccc(F)cc2)cc1 was tested. Which activation did it give?
Answer: -4.03%

Question: Which activation does the source give for CC(=O)NS(=O)(=O)c1ccccc1 here?
Answer: -2.33%

Question: Which activation does the source give for COC(=O)C1=CN(C)C=C(C(=O)OC)C1c1ccc(Cl)cc1Cl here?
Answer: 13.7%

Question: With CC1CCCCN1CC(=O)NCc1ccc2c(c1)OCO2 (centres undefined) as the molecule, how does the activation read?
Answer: 0.18%

Question: For CCCOc1ccc(N2CC(C(=O)Nc3ccccn3)CC2=O)cc1 (centres undefined), which activation is on record?
Answer: -1.38%

Question: For COc1ccc(C)cc1NC(=O)c1[nH]c(C)c(C(C)=O)c1C, which activation is on record?
Answer: 43.5% (active)

Question: For O=C(Nc1ccc(Cl)cn1)c1cnn2cccnc12, which activation is on record?
Answer: 193% (active)

Question: Which activation does the source give for O=C(Cn1cnc2c(nnn2Cc2ccc(F)cc2)c1=O)NCc1ccc2c(c1)OCO2 here?
Answer: -1.47%

Question: For CCC(=O)c1ccc(OCC(O)CN2CCN(c3cccc(C(F)(F)F)c3)CC2)cc1 (centres undefined), which activation is on record?
Answer: 36.5% (active)

Question: CCOc1cc(C2C(C(=O)OC)=CN(C3CCCC3)C=C2C(=O)OC)cc(Br)c1O was tested. Which activation did it give?
Answer: 14.4%

Question: O=C(CSC1=NCCS1)Nc1nc(-c2ccccc2)cs1 was tested. Which activation did it give?
Answer: -0.71%

Question: How did the activation turn out when COc1ccc(Cn2c(=O)sc3ccccc32)cc1OC was run?
Answer: 1.04%

Question: CCC(C)NC(=O)C1CCC(=O)N1Cc1ccc(C)cc1 (centres undefined) was tested. Which activation did it give?
Answer: -3.11%

Question: CN(c1nc2ccccc2n2c(-c3ccco3)nnc12)S(=O)(=O)c1ccccc1 was tested. Which activation did it give?
Answer: 0.58%

Question: How did the activation turn out when C=CCSC1=C(C#N)C(c2cc(Br)c(O)c(OC)c2)CC(=O)N1 (centres undefined) was run?
Answer: 1.53%

Question: With CC1Cn2c(nnc2-c2cccs2)S1 (centres undefined) as the molecule, how does the activation read?
Answer: 0.5%

Question: CC(=O)Nc1ccc(S(=O)(=O)Nc2nc3n(n2)C(c2ccccc2)CC(=O)N3)cc1 (centres undefined) was tested. Which activation did it give?
Answer: -0.5%
